Screens (PubChem BioAssay)
In the library only some 7.3% were active in any assay of this set; here they are far more common.
FLuc modulator: qHTS profiling assay for firefly luciferase inhibitor/activator using purifed enzyme and Km concentrations of substrates (counterscreen for miR-21 project) | purified FLuc, Km substrates, luminescence inhibition | Luciferin 4-monooxygenase (Photinus pyralis), P08659 | Potency, µM (top dose mostly 57.5 µM), most hits filed as inhibitors | actives 6.9% (n = 360,000); further: nearly all actives have a fitted effect of over 55% in size
Target sequence (P08659 whole entry, looked up): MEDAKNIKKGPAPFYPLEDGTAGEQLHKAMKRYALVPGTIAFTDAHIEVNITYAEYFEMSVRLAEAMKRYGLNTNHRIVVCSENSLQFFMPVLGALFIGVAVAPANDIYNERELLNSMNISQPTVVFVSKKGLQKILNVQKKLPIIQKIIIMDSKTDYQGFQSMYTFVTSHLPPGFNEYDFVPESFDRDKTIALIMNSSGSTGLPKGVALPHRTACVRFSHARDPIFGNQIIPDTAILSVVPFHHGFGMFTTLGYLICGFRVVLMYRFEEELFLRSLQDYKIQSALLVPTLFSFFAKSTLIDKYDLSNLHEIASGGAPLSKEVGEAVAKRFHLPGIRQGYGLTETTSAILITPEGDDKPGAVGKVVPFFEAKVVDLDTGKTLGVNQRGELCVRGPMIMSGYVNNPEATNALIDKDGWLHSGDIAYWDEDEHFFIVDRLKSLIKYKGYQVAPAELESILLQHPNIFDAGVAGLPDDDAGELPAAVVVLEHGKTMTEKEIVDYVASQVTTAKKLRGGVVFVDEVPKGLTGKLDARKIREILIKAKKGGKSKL
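Purified P. pyralis luciferase, 10 nM final, with Km-level 10 uM D-luciferin and 10 uM ATP in 50 mM Tris acetate pH 7.5, 10 mM Mg acetate, 0.01% Tween-20, 0.05% BSA; 6-point qHTS titration about 60 µM downward; luminescence read.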
SMN2 splice enh: qHTS Assay for Enhancers of SMN2 Splice Variant Expression. actives 2.8% (n = 210,000). Potency, µM (top dose mostly 46.1 µM), usual class: activators. HEK293 SMN2-luciferase splicing reporter, luminescence, 30-36 h; further: nearly all actives have a fitted effect of over 55% in size
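qHTS luciferase splicing reporter: luminescence rises when SMN2 exon 7 is included in transfected HEK293 cells. Compound exposure lasted 30-36 h at 37C, with 4.5 mM final sodium butyrate as control, followed by a ONE-Glo read.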
uPA generation: qHTS for Inhibitors of Cell Surface uPA Generation; cell surface uPA generation assay, qHTS; Potency, µM (doses to about 38.3 µM), most hits filed as inhibitors; actives 0.31% (n = 330,000); AID 540303, 2011; active means well fitted inhibition curve with a large enough effect; inconclusive means small, poorly fitted or top-dose-only effect; inactive means no such curve, though single readings can be large or run the other way; tested in mouse RAW 264.7 cells; further: nearly all actives have a fitted effect of over 55% in size
NPC1 prom act: qHTS Assay for NPC1 Promoter Activators | Huh7 NPC1 promoter luciferase reporter, 24 h | Potency, µM (top dose mostly 9.22 µM), actives largely listed as activators | actives 2.4% (n = 320,000); further: nearly all actives have a fitted effect of over 60% in size
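Stably transfected Huh7 (NPC1 promoter→luciferase), 1500 cells/well in Opti-MEM + 10% FBS, 2 h settle, then compound 24 h at 37 °C. Luminescence after 10 min with Amplite reagent.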
Rab9 promoter act: qHTS Assay for Rab9 Promoter Activators. Potency, µM (highest dose often 9.22 µM), actives largely listed as activators. Huh7 Rab9 promoter-luciferase reporter, luminescence, 24 h. actives 2.8% (n = 320,000); further: nearly all actives have a fitted effect of over 60% in size
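Steps: seed 1500 Huh7 Rab9-luc cells per well, rest 2 h at 37 °C; add compound in DMSO; incubate 24 h; add luciferase reagent, 10 min ambient; read luminescence.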
ELG1 genotox: qHTS screen for small molecules that induce genotoxicity in human embryonic kidney (HEK293T) cells expressing luciferase-tagged ELG1; HEK293T ELG1-luciferase reporter, luminescence, 16 h; Potency, µM (series often up to 46 µM), usual class: activators; actives 1.3% (n = 330,000); AID 504466, 2011; further: nearly all actives have a fitted effect of over 60% in size
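Genotoxic stress is detected as increased luminescence from luciferase-tagged ELG1 in HEK293T cells, measured with ONE-Glo after a 16 hr treatment at 37 °C.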
Hits are given with their value; n = inactive; u = inconclusive; x = no result given; [ ] = dose if it differs, or a comment. Unless noted, the call rests on the fitted dose curve; in most records, active means well fitted curve in the direction sought with a large enough effect; inconclusive means small, poorly fitted or top-dose-only effect, or another doubt; inactive means no such curve, though single readings can be large; an effect the other way counts as inactive or inconclusive.

SMILES	FLuc modulator	SMN2 splice enh	uPA generation	NPC1 prom act	Rab9 promoter act	ELG1 genotox
CC(=O)Nc1ccc(N/C=C/C(=O)c2ccc(C)o2)cc1	8.5µM	n	n	4µM	u	u
CCOc1ccc(C2c3c(oc4ccc(C)cc4c3=O)C(=O)N2c2nc(C)c(C)s2)cc1OC (stereo not given)	n	n	x	x	x	x
O=C(NC1CCCC1)c1cc(-c2ccc(Cl)c(Cl)c2)on1	u	x	n	u	u	u
CN(C(=O)c1ccc(C#N)cc1)c1nnc(-c2ccccn2)s1	n	n	n	n	n	n
CCOC(=O)Cc1cc(=O)n2[nH]c(-c3ccc(C)cc3)cc2n1	19µM	n	n	n	n	u
O=C(CNC(=O)c1ccccn1)N=Nc1c(O)[nH]c2ccccc12	15µM	x	n	n	n	n
CCc1c(C(=O)NNC(=S)NCCc2ccccc2)csc1C	n	n	n	n	n	n
Clc1ccc(-c2nnc3ccccn23)cc1	n	n	n	n	n	n
CCOC(=O)c1ccc(NC(=O)N2CCc3ccccc32)cc1	1.9µM	15.8µM	x	1.78µM	1.78µM	8.2µM
N#Cc1cc(-c2ccccc2)cnc1Sc1ccccc1	21.3µM	n	x	n	n	n
NC(=O)c1cc(Cl)ccc1OCC(=O)Nc1ccc2c(c1)OCO2	0.849µM	x	6.31µM	1.41µM	1.26µM	u
Cc1ccccc1N(C(=O)CNC(=O)c1ccco1)C(C(=O)NC1CCCCC1)c1cccnc1 (stereo not given)	n	x	n	n	n	n
O=C(O)NCc1ccccc1 (tested in a mixture with another compound)	x	n[9.22 µM]	x	x	x	x
NC(=S)N/N=C\c1ccccc1OCc1ccccc1	n	n	n	n	n	n
COc1ccc(CC(=O)N/N=C/C=C/c2ccc3c(c2)OCO3)cc1OC	n	x	n	n	n	n
CCc1ccc(NC(=O)N(Cc2c[nH]c3ccccc23)C2CCCCCC2)cc1	n	5.01µM	x	x	x	x
O=Cc1cn(-c2ccccc2)nc1-c1ccc2c(c1)OCCO2	4.8µM	13µM	n	n	n	n
Cc1ccc(SCC(=O)Nc2cccc(NC(=O)c3ccco3)c2)cc1	19µM	n	n	n	n	n
CCCc1ccc(-c2cc(C(=O)N/N=C/c3ccc([N+](=O)[O-])o3)c3ccccc3n2)cc1	0.15µM	n	n	n	u	u
CCOC(=O)C(C)NC(=O)c1c(C)oc2ncn(CC(C)C)c(=O)c12 (stereo not given)	n	x	x	x	x	x
Cc1noc(NS(=O)(=O)c2ccc(N/C=C\C(=O)c3ccc4c(c3)OCO4)cc2)c1C	9.5µM	n	n	n	n	n
Cc1ccc(C2=N/C(=C\c3cccc(F)c3)C(=O)O2)cc1	3µM	x	n	n	n	n
Cn1c(NCc2c[nH]c3ccccc23)nc2ccccc21	9.5µM	11µM	n	2.2µM	2µM	n
Cc1c(C(=O)Nc2nnc(C3CC3)s2)oc2ccccc12	4.78µM	x	n	3.55µM	2.24µM	u
CC(C)(C)c1ccc(OC(=O)c2cccnc2)cc1	12µM	n	n	n	n	n
SMILES	FLuc modulator	SMN2 splice enh	uPA generation	NPC1 prom act	Rab9 promoter act	ELG1 genotox
COc1ccc(/C=C(\C#N)C(=O)N2CCOCC2)cc1Br	n	n	n	n	n	n
CN(C)CC(C)(C)CN=Cc1c(O)[nH]c2ccccc12	n	x	n	n	n	n
O=C(N/N=C/c1ccc(O)c(O)c1)NC12CC3CC(CC(C3)C1)C2	n	x	n	n	n[1.84 µM]	n
Cc1ccc(CC(=O)Nc2nc3ccccc3s2)cc1	19µM	n	n	u	u	n
O=C(Nc1cccc(Cl)c1)c1cc(-c2ccccc2)on1	1.5µM	x	x	x	x	x
CCOc1ccc2nc(N3CCCC(C(=O)NCC4CCCO4)C3)sc2c1 (stereo not given)	4.8µM	x	u	u	u	n
Cc1ccc(CNC(=O)C(=O)Nc2c3c(nn2-c2ccc(F)cc2)CSC3)cc1	n	x	x	x	x	x
O=C(Nc1ccc2c(c1)oc1ccccc12)c1cccnc1	6µM	n	n	u	u	n
COc1ccc(-c2csc(/C(C#N)=C\c3ccc(O)c([N+](=O)[O-])c3)n2)cc1OC	15µM	x	n	n	n	n
CCOC(=O)c1sc(=S)n(CC)c1NC(=O)c1ccccc1	n	x	n	n	n	n
CC(C)N(CCO)C(=O)CCc1nnc(Cc2cccc(C(F)(F)F)c2)o1	n	x	n	n	n	n
Cc1ccc(CN(C(=O)c2ccccc2Br)C2CCS(=O)(=O)C2)o1 (stereo not given)	n	n	x	x	x	x
O=C(COc1ccc(Cl)cc1Br)NC(=O)NC1CCCC1	6µM	x	n	3.5µM	3.2µM	u
O=C1c2cccc3cccc(c23)C(=O)N1CCc1ccccc1	13µM	14µM	n	n	u	n
Cc1ccc(S(=O)(=O)N/N=c2\oc3ccccc3cc2C(=O)Nc2cccc(C)c2)cc1	n	n	x	n	n	n
O=C(/C=C/c1ccccc1)CC(=O)c1ccccc1O	15µM	x	8.9µM	n	u	u
CCOC(=O)C1CCN(C(=O)c2ccc(-n3ccc4ccccc43)s2)CC1	n	x	x	x	x	x
COc1cc(OC)cc(C(=O)Nc2cc(-c3nc4ccccc4s3)ccc2OC)c1	u	n	x	x	x	x
O=C(Cn1c(SCc2ccccc2F)nc2cccnc21)Nc1ccc(F)c(Cl)c1	27µM	x	x	x	x	x
CCn1c2ccccc2c2nc3ccccc3nc21	u	n	n	u	n	n
CCOc1ccc(CCNC(=O)CCc2c(C)nc3cc(-c4ccccc4OC)nn3c2C)cc1	u	n	x	x	x	x
CCOc1ccc2nc(N3CCCC(C(=O)NCCCOC)C3)sc2c1 (stereo not given)	12µM	14µM	x	x	x	x
Cc1ccc(C(=O)O/N=C(\N)c2ccccc2)c(Cl)c1	0.085µM	x	n	2.2µM	0.79µM	u
COC(=O)c1sc(NC(=O)c2ccoc2C)nc1C	u	22µM	n	n	u	u
COc1c(O)cc2c(c1O)C(=O)CC(c1ccccc1)O2 (stereo not given)	9.5µM	x	x	u	u	u
SMILES	FLuc modulator	SMN2 splice enh	uPA generation	NPC1 prom act	Rab9 promoter act	ELG1 genotox
O=C(/C=C/c1ccc(OC2CSC2)cc1)c1ccccc1	0.54µM	n	n	3.5µM	1.8µM	u
O=C(CCS(=O)(=O)c1ccc(Br)s1)Nc1cc(C(F)(F)F)cc(C(F)(F)F)c1	n	n	x	x	x	x
N#Cc1ccc(CN2CCC3(CC2)CCN(S(=O)(=O)c2ccccc2)CC3)cc1	x	n	x	x	x	x
CCOC(=O)c1cccc(NC(=O)C(CC(C)C)N2Cc3ccccc3C2=O)c1 (stereo not given)	n	x	x	x	x	x
Cc1cc(Nc2ccccc2)nn1C(=O)c1ccc([N+](=O)[O-])cc1	n	n	n	n	n	n
Cc1ccc(C(=O)O/N=C/C2=C(Cl)c3ccccc3CC2)cc1	24µM	n	n	n	n	n
NC(=O)C1CCN(c2nc(-c3ccc4c(c3)OCO4)cs2)CC1	19µM	x	x	x	x	x
Cc1cc(C)c(Nc2nc3ccccc3n3c(C)nnc23)c(C)c1	n	x	x	x	x	x
